Laboratory results: PMC9911399, “Two distinct binding modes provide the RNA-binding protein RbFox with extraordinary sequence specificity”
Numbering of substitutions follows the chain as printed; changes in the protein carry UniProt numbers. In all, about 16,000 sequences were measured (“ka relative to ugcaugu”: median about 0.0091, highest 2% from about 0.032 on). The sample holds the highest values, similar sequences and a random draw of the others, so the mix is not that of the screen.

T1: RBFOX1 RRM (Homo sapiens, UniProt Q9NWB1 109-208)
T1 sequence: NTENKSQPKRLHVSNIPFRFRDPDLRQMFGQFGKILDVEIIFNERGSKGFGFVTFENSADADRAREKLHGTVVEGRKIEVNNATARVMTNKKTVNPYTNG

B1: UUGCUCG (DNA:RNA)
RNA: GGGAGACCGGAAUUCAGAUUGUCCUUGCUCGUUAAAUCCCGUCGUAGCCACCA
DNA 1: CAATCTGAATTCCGGTCTCCC
DNA 2: TGGTGGCTACGACGGGATT
B2: UCCUGCU (DNA:RNA)
RNA: B1 RNA with U26C, G27C, C28U, U29G, G31U
DNA 1: CAATCTGAATTCCGGTCTCCC
DNA 2: TGGTGGCTACGACGGGATT
B3: UGCUUAU (DNA:RNA)
RNA: B1 RNA with U26G, G27C, C28U, C30A, G31U
DNA 1: CAATCTGAATTCCGGTCTCCC
DNA 2: TGGTGGCTACGACGGGATT
B4: UUGCCCG (DNA:RNA)
RNA: B1 RNA with U29C
DNA 1: CAATCTGAATTCCGGTCTCCC
DNA 2: TGGTGGCTACGACGGGATT
B5: GUCGUGC (DNA:RNA)
RNA: B1 RNA with U25G, G27C, C28G, C30G, G31C
DNA 1: CAATCTGAATTCCGGTCTCCC
DNA 2: TGGTGGCTACGACGGGATT
B6: UCCGUGC (DNA:RNA)
RNA: B1 RNA with U26C, G27C, C28G, C30G, G31C
DNA 1: CAATCTGAATTCCGGTCTCCC
DNA 2: TGGTGGCTACGACGGGATT
B7: UUGGUGC (DNA:RNA)
RNA: B1 RNA with C28G, C30G, G31C
DNA 1: CAATCTGAATTCCGGTCTCCC
DNA 2: TGGTGGCTACGACGGGATT
B8: UGCUUGU (DNA:RNA)
RNA: B1 RNA with U26G, G27C, C28U, C30G, G31U
DNA 1: CAATCTGAATTCCGGTCTCCC
DNA 2: TGGTGGCTACGACGGGATT
B9: GUGCUUG (DNA:RNA)
RNA: B1 RNA with U25G, C30U
DNA 1: CAATCTGAATTCCGGTCTCCC
DNA 2: TGGTGGCTACGACGGGATT
B10: UUGCUCC (DNA:RNA)
RNA: B1 RNA with G31C
DNA 1: CAATCTGAATTCCGGTCTCCC
DNA 2: TGGTGGCTACGACGGGATT
B11: UGCUUGG (DNA:RNA)
RNA: B1 RNA with U26G, G27C, C28U, C30G
DNA 1: CAATCTGAATTCCGGTCTCCC
DNA 2: TGGTGGCTACGACGGGATT
B12: UGAUUGG (DNA:RNA)
RNA: B1 RNA with U26G, G27A, C28U, C30G
DNA 1: CAATCTGAATTCCGGTCTCCC
DNA 2: TGGTGGCTACGACGGGATT
B13: UUUCUUU (DNA:RNA)
RNA: B1 RNA with G27U, C30U, G31U
DNA 1: CAATCTGAATTCCGGTCTCCC
DNA 2: TGGTGGCTACGACGGGATT
B14: UUGUCUG (DNA:RNA)
RNA: B1 RNA with C28U, U29C, C30U
DNA 1: CAATCTGAATTCCGGTCTCCC
DNA 2: TGGTGGCTACGACGGGATT
B15: GACUUAC (DNA:RNA)
RNA: B1 RNA with U25G, U26A, G27C, C28U, C30A, G31C
DNA 1: CAATCTGAATTCCGGTCTCCC
DNA 2: TGGTGGCTACGACGGGATT
B16: AGCGCCC (DNA:RNA)
RNA: B1 RNA with U25A, U26G, G27C, C28G, U29C, G31C
DNA 1: CAATCTGAATTCCGGTCTCCC
DNA 2: TGGTGGCTACGACGGGATT
B17: GAUUAAA (DNA:RNA)
RNA: GGGAGACCGGAAUUCAGAUUGUCCGAUUAAAUUAAAUCCCGUCGUAGCCACCA
DNA 1: CAATCTGAATTCCGGTCTCCC
DNA 2: TGGTGGCTACGACGGGATT
B18: CAAACAU (DNA:RNA)
RNA: B17 RNA with G25C, U27A, U28A, A29C, A31U
DNA 1: CAATCTGAATTCCGGTCTCCC
DNA 2: TGGTGGCTACGACGGGATT
B19: UAGGGUA (DNA:RNA)
RNA: B17 RNA with G25U, U27G, U28G, A29G, A30U
DNA 1: CAATCTGAATTCCGGTCTCCC
DNA 2: TGGTGGCTACGACGGGATT
B20: CGGCUCA (DNA:RNA)
RNA: B1 RNA with U25C, U26G, G31A
DNA 1: CAATCTGAATTCCGGTCTCCC
DNA 2: TGGTGGCTACGACGGGATT

The binders below were run against T1, RBFOX1 RRM (assay: EMSA; HiTS-Eq, 1 nM pool, 10 min; buffer printed only for the single-RNA assays: 10 mM Tris pH 7.5, 150 mM NaCl, 3.4 mM EDTA, 0.001% NP-40, 30 C). Conditions: tags: His6 N-terminal (pET28a); label: 5' 32P.
Outline: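 Relative association constants, normalised to the cognate motif, were derived by comparing read counts of each RNA species with those of the control reaction. The RNA sequenced was the free fraction, separated by 8% native PAGE after a 10 min equilibration in 50 µL of 1 nM 5′-radiolabelled RNA (7 randomized nucleotides) with increasing concentrations of purified wild-type or mutant RbFox RRM.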

How did the binding signal turn out when B1 was run?
Its binding signal is 0.0477 KA relative to UGCAUGU.

B2 was tested. Which binding signal did it give?
Its binding signal is 0.0144 KA relative to UGCAUGU.

Which binding signal does the source give for B3 here?
The binding signal was 0.0138 KA relative to UGCAUGU.

For B4, which binding signal is on record?
Its binding signal is 0.0225 KA relative to UGCAUGU.

How did the binding signal turn out when B5 was run?
Its binding signal is 0.0206 KA relative to UGCAUGU.

B6 was tested. Which binding signal did it give?
The binding signal was 0.0168 KA relative to UGCAUGU.

For B7, which binding signal is on record?
The binding signal was 0.0277 KA relative to UGCAUGU.

Which binding signal does the source give for B8 here?
Its binding signal is 0.0532 KA relative to UGCAUGU.

Which binding signal does the source give for B9 here?
The binding signal was 0.053 KA relative to UGCAUGU.

For B10, which binding signal is on record?
Its binding signal is 0.0158 KA relative to UGCAUGU.

How did the binding signal turn out when B11 was run?
Its binding signal is 0.0481 KA relative to UGCAUGU.

With B12 as the binder, how does the binding signal read?
Its binding signal is 0.0223 KA relative to UGCAUGU.

Which binding signal does the source give for B13 here?
Its binding signal is 0.0113 KA relative to UGCAUGU.

B14 was tested. Which binding signal did it give?
The binding signal was 0.0312 KA relative to UGCAUGU.

Which binding signal does the source give for B15 here?
The binding signal was 0.00749 KA relative to UGCAUGU.

With B16 as the binder, how does the binding signal read?
The binding signal was 0.00884 KA relative to UGCAUGU.

With B17 as the binder, how does the binding signal read?
The binding signal was 0.00427 KA relative to UGCAUGU.

For B18, which binding signal is on record?
The binding signal was 0.000358 KA relative to UGCAUGU.

B19 was tested. Which binding signal did it give?
The binding signal was 0.0162 KA relative to UGCAUGU.

Which binding signal does the source give for B20 here?
Its binding signal is 0.00697 KA relative to UGCAUGU.
